Assay outcomes deposited in PubChem by National Center for Advancing Translational Sciences (NCATS).
Compounds with a hit are over-represented: about 9% of the library has one in this group of screens.
PLK1 PBD inh – qHTS for Inhibitors of PLK1-PDB (polo-like kinase 1 - polo-box domain): Primary Screen. Plk1 PBD binding of FITC phosphopeptide, fluorescence polarization. 2.8% of 360,000 active. Serine/threonine-protein kinase PLK1 (Homo sapiens), P53350. Potency, µM, for the others: max response, negative = inhibition, hits mostly inhibitors; further: series mostly up to about 57 µM; on the % scale 0 is the no-effect control and ±100 the full control effect; nearly all actives have a fitted effect of over 65% in size
12-LOX inh – Primary qHTS assay for inhibitors of human arachidonate 12S-lipoxygenase (ALOX12): Round 2. Polyunsaturated fatty acid lipoxygenase ALOX12 (Homo sapiens), P18054. purified 12hLO, xylenol orange hydroperoxide absorbance. Potency, µM (doses to about 108 µM), for the others: top-dose activity change, negative = inhibition, actives largely listed as inhibitors. 1.1% of 580,000 active. AID 1671190, 2021; further: on the % scale 0 is the no-effect control and ±100 the full control effect
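Purified human 12hLO at 150 nM in 25 mM Hepes, 0.01% Triton X-100, pH 7.0, preincubated 15 min at room temperature with compound. Reaction started with 40 uM arachidonic acid, 30 min at room temperature. Hydroperoxide measured by Fe-xylenol orange, 573/405 nm absorbance ratio.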
BAZ2B inh – qHTS Assay for Inhibitors of BAZ2B; Potency, µM (top dose mostly 114 µM), inactives show at the top dose activity change, negative = inhibition, most hits filed as inhibitors; AlphaScreen BAZ2B-H3K14Ac peptide displacement; AID 504333, 2011; 4.4% of 360,000 active; further: on the % scale 0 is the no-effect control and ±100 the full control effect; nearly all actives have a fitted effect of over 60% in size
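AlphaScreen displacement: compounds (up to 110uM) incubated 30 min at room temperature with a preformed 50 nM BAZ2B/50 nM biotinylated H3K14Ac peptide complex in PBS pH 7.4 with Tween-20. Donor and acceptor beads at 10 ug/mL final added, 20 min light-protected before reading.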
HP1b binding inh – HTS for Inhibitors of HP1-beta Chromodomain Interactions with Methylated Histone Tails | Chromobox protein homolog 1 (Homo sapiens), P83916 | AlphaScreen HP1-beta / biotin-H3K9me3 peptide binding | Potency, µM (top dose mostly 114 µM), without a hit: at the top dose activity change, negative = inhibition, usual class: inhibitors | 0.56% of 390,000 active | AID 540317, 2011; further: nearly all actives have a fitted effect of over 70% in size
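AlphaScreen: HP1-beta (50 nM) preformed 30 min with biotin-H3(1-18)K9me3 peptide (50 nM) in PBS pH 7.4, 0.01% Tween-20. Compound added for 30 min at RT, then streptavidin donor/nickel chelate acceptor beads (10 ug/mL) for 30 min.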
G9a inh – qHTS Assay for Inhibitors of Histone Lysine Methyltransferase G9a. G9a H3K9 monomethylation, AlphaScreen, 2 h. Potency, µM (highest dose often 102 µM), for inactives: at the highest dose activity, negative = inhibition, most hits filed as inhibitors. 8.8% of 350,000 active; further: on the % scale 0 is the no-effect control and ±100 the full control effect; nearly all actives have a fitted effect of over 75% in size
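AlphaScreen detection with an anti-monomethyl H3K9 antibody quantified product after a 2 h room-temperature reaction containing 500 nM biotinylated H3K9 peptide, 20 µM SAM and 20 nM enzyme, which had been preincubated 15 min with compound.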
JMJD2A Tudor – qHTS Assay for Inhibitors of JMJD2A-Tudor Domain; Lysine-specific demethylase 4A (Homo sapiens), O75164; AlphaScreen JMJD2A-Tudor / H3K4me3 peptide binding; Potency, µM (top dose mostly 114 µM), inactives show at the highest dose activity change, negative = inhibition, actives largely listed as inhibitors; 4.4% of 390,000 active; AID 504339, 2011; further: on the % scale 0 is the no-effect control and ±100 the full control effect; nearly all actives have a fitted effect of over 50% in size
The depositor's hits bear a star; u = inconclusive; x = no result shown; [ ] = dose if it differs, or a comment. The call rests on the fitted dose curve; in most records, active means well fitted curve in the direction sought with a large enough effect; inconclusive means small, poorly fitted or top-dose-only effect, or another doubt; inactive means no such curve, though single readings can be large; an effect the other way counts as inactive or inconclusive. Potency means the concentration at half of the fitted maximal effect.

SMILES	PLK1 PBD inh	12-LOX inh	BAZ2B inh	HP1b binding inh	G9a inh	JMJD2A Tudor
CCN(CC)c1ccc(NC(=O)c2ccc3c(c2)OCO3)cc1	-0.5%	u	44.7µM*	u	6.31µM*	u
Cc1ccc(COc2ccc(S(=O)(=O)N3CCCC3)cc2C(N)=O)cc1	-0.3%	-23.5%	-30.5%	14.7%	-8.0%	-10.7%
O=C(N[C@H](Cc1ccccc1)C(=O)NC1CCCCC1)[C@H]1O[C@@H](n2ccc(=O)[nH]c2=O)[C@H](O)[C@@H]1O	x	3.9%	x	x	x	x
CCOCCCNC(=O)c1ccc2c(c1)ncn2-c1ccc(C)cc1C	18.9µM*	-3.7%	-13.1%	-3.4%	3.1%	u
COc1ccc(C(=O)Nc2ncccc2C)cc1Br	x	-3.6%	x	x	x	x
N#Cc1c(/N=C/c2ccco2)sc2c1CCCCC2	-4.6%	-21.5%	35.5µM*	u	u	-19.4%
CC(CCc1ccco1)NC(=O)c1cc2c(-c3ccccc3F)nn(C)c2s1 (stereo unspecified)	-2.3%	-28.5%	-1.8%	7.9%	89.1µM*	-21.3%
CCn1c(CC(=O)Nc2cccc(Cl)c2Cl)nnc1SCCOc1ccc(OC)cc1	-1.5%	u	-7.2%	25.8%	25.1µM*	u
Cc1cc(C)nc(SCC(=O)NNC(=O)c2cccs2)n1	-7.1%	3.2%	-9.2%	u	56.2µM*	-1.4%
CCN(CC)C(=O)/C=C/c1ccccc1	-9.7%	19.7%	4.4%	64.3%	9.1%[0.501 µM]	-5.0%
O=C(O)c1cccc([N+](=O)[O-])c1C(=O)Nc1nc2ccccc2s1	-2.6%	-1.3%	-13.8%	12.5%	79.4µM*	2.9%
COc1cccc(CNC(=O)CSc2nnc3c(n2)[nH]c2ccccc23)c1	-9.3%	u	-23.2%	5.2%	-6.0%	-2.8%
CC(C)NC(=O)c1cccc2c(-c3ccc(F)c(F)c3)coc12	-5.0%	-15.1%	x	x	x	x
Cc1cccc(-n2c(Cc3ccccc3)n[nH]c2=S)c1	2.6%	u	-19.5%	1.6%	22.4µM*	31.6µM*
CN1CCCC(C(=O)Nc2cccc(Cl)c2)CC1 (stereo unspecified)	-4.8%	u	x	x	x	x
CCCN(CC(=O)Nc1cccc(S(N)(=O)=O)c1)CC(=O)Nc1ccc(F)c(F)c1F	0.3%	0.0%	-9.2%	44.3%	13.2%	-4.4%
O=c1ccccn1Cc1c(F)cccc1Cl	3.36µM*	0.0%	u	u	7.7%	u
CCC(=O)Nc1ccc(NC(=O)c2ccc3c(c2)OCO3)cc1	-9.5%	8.8%	0.7%	19.4%	u	-3.3%
CCCCSc1ncc(C(=O)OCC)c(N)n1	9.47µM*	0.0%	12.5%	u	13.8%[59 µM]	u
CCN(CC)c1ccc(NC(=O)CN2CCN(S(=O)(=O)c3ccc(C(C)C)cc3)CC2)cc1	x	2.9%	7.94µM*	u	u	14.1µM*
C=CCN(C(=O)CCC(=O)Nc1cc(C)on1)C(C(=O)NC1CCCC1)c1ccc(OC)c(OC)c1 (stereo unspecified)	-8.4%	2.0%	0.4%	27.1%	7.1%	-9.8%
